Screens as filed in PubChem.
Mcl1-Noxa inh – Mcl-1/Noxa interaction inhibition; Q07820; TR-FRET Mcl-1/Noxa peptide binding, 2 h; inhibition, % at 21.7 µM; 220,000 tested, 1.5% active;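 active = compounds that cut the protein-peptide binding signal by more than 50% relative to plate controls in a single-dose test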;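 also: His-tagged Mcl-1 with rhodamine Noxa BH3 peptide and terbium anti-His antibody; 0% = Mcl-1 plus Noxa peptide wells and 100% = peptide-only wells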
Target sequence (Q07820 whole entry, looked up): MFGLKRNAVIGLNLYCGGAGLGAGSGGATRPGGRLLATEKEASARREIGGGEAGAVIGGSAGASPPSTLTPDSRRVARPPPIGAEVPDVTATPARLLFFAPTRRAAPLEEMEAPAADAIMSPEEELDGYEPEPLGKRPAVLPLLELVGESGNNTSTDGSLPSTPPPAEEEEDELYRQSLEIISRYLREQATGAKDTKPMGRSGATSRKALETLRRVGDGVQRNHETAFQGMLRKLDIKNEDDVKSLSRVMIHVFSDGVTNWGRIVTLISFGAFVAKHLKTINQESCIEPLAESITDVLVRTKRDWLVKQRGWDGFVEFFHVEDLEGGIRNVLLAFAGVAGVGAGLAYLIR
L929 necroptosis – L929 zVAD cell death inhibition. viability rescue, % at 10 µM. L929 zVAD necroptosis rescue, ATP luminescence, 24 h; with zVAD 60 µM. AID 1377. 220,000 tested, 0.38% active;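 active = activation, scaled between plate controls, above about 75%, limit read from the data; inactive = activation under that limit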;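 also: 0% = zVAD with DMSO and 100% = DMSO alone without zVAD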
TNF necrop inh – inhibitors of TNF-alpha induced necroptosis in Jurkat FADD-/- cells; Jurkat FADD-/- TNF necroptosis rescue, ATP luminescence, 24 h; 0 = TNF only, 100 = no-TNF cells; activation (protection from cell death), % at 10 µM; 220,000 tested, 0.068% active; AID 463075;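 active = activation, meaning protection from cell death, of at least 50% relative to plate controls; inactive = activation below 50%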;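 also: necroptosis triggered by 40 ng/mL TNF-alpha added together with compound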
Mcl-1 Bim block – inhibitors of Bim-Mcl-1 interaction, human | Q07820 | Bead-based flow cytometry, Bim peptide-Mcl-1 binding | inhibition, % at 10 µM | 190,000 tested, 0.1% active; in the data active = inhibition above about 40%;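 also: 0% = no compound tracer wells and 100% = peptide blocker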
MCL1 BIM primary – disrupts human MCL1 binding to BIM-BH3 peptide; 320,000 tested, 0.68% active; AID 2057; GST-MCL1 / FITC-Bim-BH3 fluorescence polarization; Q07820; inhibition, % at 10.9 µM;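 active = inhibition above the mean inhibition of all tested compounds plus 3 SD, set per campaign, cut at about 40% in these data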;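 also: 0% = DMSO wells and 100% = unlabeled Bim-BH3 peptide control; higher means more loss of mP so more displacement of Bim peptide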
Mcl1-Bid inh – Mcl-1/Bid interaction inhibition. TR-FRET Mcl-1/Bid-Dy647 peptide binding, 1536-well. inhibition, % at 21.7 µM. Q07820. 220,000 tested, 0.97% active. AID 1021;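 active = compounds that cut the binding signal by more than half at the single screening dose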;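 also: His-tagged Mcl-1 with europium anti-His antibody binding Bid BH3 peptide; 0% = Mcl-1 plus peptide wells and 100% = peptide-only wells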
zVAD necrop conf – confirmed blocker of zVAD induced death in L929 cells | shares compounds with L929 necroptosis | L929 zVAD-induced necroptosis rescue, ATP luminescence, 24 h | activation (protection from necroptosis), % at 10 µM | 760 tested, 16% active;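 active = mean protection from necroptosis of at least 50% over duplicate tests; inactive = mean protection below 50%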;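 also: 0% = cells with zVAD alone and 100% = vehicle cells without zVAD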
Numbers without * were called inactive. Compounds with a hit are over-represented: about 2.4% of the library has one in this group of screens.

Results for COc1ccc2c(C)nc(Nc3nc(C)c(C)c(=O)[nH]3)nc2c1 ?
Mcl1-Noxa inh: -6; L929 necroptosis: 113*; TNF necrop inh: -19; Mcl-1 Bim block: -3; MCL1 BIM primary: 6; Mcl1-Bid inh: -36; zVAD necrop conf: 1

What do the screens show for `COc1ccc(/C=N/Nc2nc3ccccc3[nH]2)cc1OC`?
Mcl1-Noxa inh: 18; L929 necroptosis: 79*; TNF necrop inh: 40; Mcl-1 Bim block: -5; MCL1 BIM primary: 4; Mcl1-Bid inh: -45; zVAD necrop conf: 49

Results for O=C(CNC(=O)C1CC(=O)N(c2cccc3ccccc23)C1)Nc1ccccc1Br (stereo not given) ?
MCL1 BIM primary: -11

Results for CCOc1cccc(Nc2ccc([N+](=O)[O-])cn2)c1 ?
MCL1 BIM primary: -4

Results for CCn1c(=NC(=O)c2ccc(S(=O)(=O)N3CCOCC3)cc2)sc2cccc(OC)c21 ?
Mcl1-Noxa inh: -53; L929 necroptosis: 77*; TNF necrop inh: -10; Mcl-1 Bim block: -6; MCL1 BIM primary: 6; Mcl1-Bid inh: -42; zVAD necrop conf: 8

Results for Oc1ccc(-c2csc(Nc3ccccn3)n2)cc1 ?
MCL1 BIM primary: -3

What do the screens show for `O=C(CSc1nnnn1-c1ccc(O)cc1)Nc1cccc(S(=O)(=O)N2CCCC2)c1`?
Mcl1-Noxa inh: 3; L929 necroptosis: 88*; TNF necrop inh: 2; Mcl-1 Bim block: -4; MCL1 BIM primary: 0; Mcl1-Bid inh: 1; zVAD necrop conf: 89*

How did CC(=O)N1CCOc2ccc(S(=O)(=O)Nc3ccc(C)cn3)cc21 do in these assays?
MCL1 BIM primary: 1

Results for COc1ccc(CN2C(=O)c3cccnc3C2Nc2ccc(OC)c(Cl)c2)cc1 (stereo not given) ?
Mcl1-Noxa inh: 44; L929 necroptosis: 0; TNF necrop inh: 0; Mcl-1 Bim block: -4; MCL1 BIM primary: 6; Mcl1-Bid inh: 70*

What do the screens show for `O=C(Cn1[nH]c(=O)c2ccccc2c1=O)OCC(=O)c1ccc(Br)cc1`?
MCL1 BIM primary: 0

How did CCN(CC)CCCNC(=O)c1cc(Sc2nnc(C)s2)nc2ccccc12 do in these assays?
Mcl1-Noxa inh: -4; L929 necroptosis: 79*; TNF necrop inh: 7; Mcl-1 Bim block: -4; MCL1 BIM primary: 4; Mcl1-Bid inh: -18; zVAD necrop conf: 10

What do the screens show for `CCC(=O)Nc1nc2ccc3sc(C)nc3c2s1`?
Mcl1-Noxa inh: 22; L929 necroptosis: 79*; TNF necrop inh: -4; Mcl-1 Bim block: -3; MCL1 BIM primary: 0; Mcl1-Bid inh: -9; zVAD necrop conf: 8

What do the screens show for `Cc1cc(C(=O)Cn2nc(C(=O)O)c3ccccc3c2=O)c(C)n1CCc1ccc(Cl)cc1`?
Mcl1-Noxa inh: 16; L929 necroptosis: 78*; TNF necrop inh: -4; Mcl-1 Bim block: -1; MCL1 BIM primary: -2; Mcl1-Bid inh: -53; zVAD necrop conf: 8

How did CCc1nnc(NC(=O)CSc2nnc(-c3ccoc3C)n2-c2cccc(C)c2)s1 do in these assays?
Mcl1-Noxa inh: -9; L929 necroptosis: 0; TNF necrop inh: -3; Mcl-1 Bim block: -3; MCL1 BIM primary: 5; Mcl1-Bid inh: -18

How did O=C(c1cc(Cl)ccc1F)N1CCCC(Nc2ccc3c(c2)OCCO3)C1 (stereo not given) do in these assays?
MCL1 BIM primary: 8

What do the screens show for `O=C(NNC(=O)c1ccc(NC(=O)c2ccccc2)cc1)Nc1ccccc1`?
Mcl1-Noxa inh: -18; L929 necroptosis: 76*; TNF necrop inh: 2; Mcl-1 Bim block: -6; MCL1 BIM primary: 3; Mcl1-Bid inh: -16; zVAD necrop conf: 37

Results for Cc1[nH]n(-c2ccccc2)c(=O)c1C=NC1CCCCC1 ?
Mcl1-Noxa inh: -2; L929 necroptosis: 75*; TNF necrop inh: 3; Mcl-1 Bim block: -3; MCL1 BIM primary: 7; Mcl1-Bid inh: -6; zVAD necrop conf: 1

What do the screens show for `COc1ccccc1CNS(=O)(=O)c1c(C(=O)N2CCCC2)c(C)n(C)c1C`?
MCL1 BIM primary: -12

Results for Cn1cc(C(=O)NCc2cccs2)c(=O)c2cc(S(=O)(=O)N3CCCC3)ccc21 ?
Mcl1-Noxa inh: -9; TNF necrop inh: 0; Mcl-1 Bim block: -5; MCL1 BIM primary: -4; Mcl1-Bid inh: 5
